Reference: the supplement of paper PMC13380429

Tested on: Vero E6 infected with SARS-CoV-2
Assay: SARS-CoV-2 infection rate relative to infected DMSO; higher = more infection, active = 60 or less
Conditions: 24 h

Row | Compound | SARS-CoV-2 infection rate
1 | O=C(O)c1cc(=O)c2c(OCC(O)COc3cccc4oc(C(=O)O)cc(=O)c34)cccc2o1 [cromoglicic-acid] (10 µM) | 87% (inactive)
2 | O=c1[nH]c([C@@H]2CCCN2)nc2c1oc1ccc(Cl)cc12 (0.833333 µM) | 104% (inactive)
3 | O=C(O)C(=O)O.[NH-][C@@H]1CCCC[C@H]1[NH-].[Pt+2] [oxaliplatin] (10 µM) | 112% (inactive)
4 | O=c1cc(N2CCOCC2)oc2c(-c3cccc4c3sc3ccccc34)cccc12 (0.833333 µM) | 68% (inactive)
5 | Nc1ncccc1-c1nc2ccc(-c3ccccc3)nc2n1-c1ccc(C2(N)CCC2)cc1 (10 µM) | 29.5% (active)
6 | COc1c(O)cc2c(c1O)[C@@H]1O[C@H](CO)[C@@H](O)[C@H](O)[C@H]1OC2=O [bergenin] (10 µM) | 96% (inactive)
7 | CC[C@H](CC[C@@H](C)[C@H]1CC[C@H]2[C@@H]3CC=C4C[C@@H](O)CC[C@]4(C)[C@H]3CC[C@]12C)C(C)C [beta-Sitosterol] (10 µM) | 99% (inactive)
8 | Cc1cccc2c1CC[C@H](CN1CCC(c3c(Cl)cccc3Cl)CC1)C[C@@H]2O (0.833333 µM) | 98% (inactive)
9 | CC[C@@H](CO)NC(=O)[C@@H]1C=C2c3cccc4[nH]cc(c34)C[C@H]2N(C)C1 [methylergometrine] (10 µM) | 96.5% (inactive)
10 | C=C(CC)C(=O)c1ccc(OCC(=O)O)c(Cl)c1Cl [etacrynic-acid] (10 µM) | 98.5% (inactive)
11 | COc1cc2c(c(OC)c1OC)-c1c(cc3c(c1OC)OCO3)C[C@H](C)[C@@](C)(O)C2 [schisandrol-B] (10 µM) | 106% (inactive)
12 | OC(CCCN1CCN(c2ncc(F)cn2)CC1)c1ccc(F)cc1 (centres undefined) (10 µM) | 108% (inactive)
13 | O=C(O)CCNc1cc(N2CCc3ccccc3CC2)nc(-c2ccccn2)n1 (10 µM) | 101% (inactive)
14 | CCOC(=O)Nc1ccc(NCc2ccc(F)cc2)cc1N [Retigabine] (10 µM) | 106% (inactive)
15 | COCCCN1CCC(NC(=O)c2cc(Cl)c(N)c3c2OCC3)CC1 [prucalopride] (10 µM) | 109% (inactive)
16 | Cc1nn(C)c2c1C(c1ccc(C(F)(F)F)cc1)C(C#N)=C(N)O2 (centres undefined) (10 µM) | 98% (inactive)
17 | CCOC(=O)c1ccc(NC2CCCCC2)c(N)c1 [ferrostatin-1] (10 µM) | 94% (inactive)
18 | O=C(O)c1ccc2[nH]cc(CCCCN3CC=C(c4ccccc4)CC3)c2c1 [carmoxirole] (10 µM) | 96.5% (inactive)
19 | COC[C@H](NC(=O)c1cnc(C)s1)C(=O)N[C@@H](COC)C(=O)N[C@@H](Cc1ccccc1)C(=O)[C@@]1(C)CO1 [oprozomib] (0.833333 µM) | 108% (inactive)
20 | C/N=C(/NC#N)NCCSCc1csc(NC(=N)N)n1 [tiotidine] (10 µM) | 98% (inactive)

Row | Compound | SARS-CoV-2 infection rate
21 | N[C@H](CO)C(=O)O [D-serine] (10 µM) | 104% (inactive)
22 | CCCCC1C(=O)N(c2ccccc2)N(c2ccccc2)C1=O [phenylbutazone] (10 µM) | 97.5% (inactive)
23 | CC(NCCc1ccc(O)cc1)C(O)c1ccc(O)cc1 (centres undefined) [ritodrine] (10 µM) | 96% (inactive)
24 | CN(Cc1ccc(C(C)(C)C)cc1)Cc1cccc2ccccc12 [butenafine] (10 µM) | 71% (inactive)
25 | OC(CCN1CCCCC1)(c1ccccc1)C1CC2C=CC1C2 (centres undefined) [biperiden] (10 µM) | 75.5% (inactive)
26 | CC(=O)OCC(=O)[C@@]1(O)CC[C@H]2[C@@H]3CCC4=CC(=O)C=C[C@]4(C)[C@@]3(Cl)[C@@H](Cl)C[C@@]21C [dichlorisone-acetate] (10 µM) | 102% (inactive)
27 | C=C(NC(=O)C(=C)NC(=O)c1csc(C2=N[C@@H]3c4csc(n4)[C@H]4NC(=O)c5csc(n5)[C@H]([C@](C)(O)[C@@H](C)O)NC(=O)[C@H]5CSC(=N5)/C(=C/C)NC(=O)[C@H]([C@@H](C)O)NC(=O)c5csc(n5)[C@]3(CC2)NC(=O)[C@H](C)NC(=O)C(=C)NC(=O)[C@H](C)NC(=O)[C@H]([C@@H](C)CC)N[C@@H]2C=Cc3c([C@H](C)O)cc(nc3[C@H]2O)C(=O)O[C@@H]4C)n1)C(N)=O [thiostrepton] (10 µM) | 92.5% (inactive)
28 | CCCn1c(=O)c(C)cn2nc(N)nc12 (10 µM) | 96.5% (inactive)
29 | CCn1c(=O)c2c(nc(/C=C/c3ccc(OC)c(OC)c3)n2C)n(CC)c1=O [istradefylline] (10 µM) | 108% (inactive)
30 | Cc1c(N(C)C)c(=O)n(-c2ccccc2)n1C [amidopyrine] (10 µM) | 110% (inactive)
31 | CCc1cc(C(C)=O)c(O)cc1OCCCCCC(C)(C)c1nn[nH]n1 (10 µM) | 100% (inactive)
32 | Cc1ccccc1C(c1ccccc1C)N1C2CCC1CC(O)(c1ccccc1)C2 (centres undefined) (10 µM) | 85% (inactive)
33 | COc1ccc2cc(C(C)C(=O)Oc3ccc(C(N)=S)cc3)ccc2c1 (centres undefined) (10 µM) | 97% (inactive)
34 | CN1CCN(Cc2ccc(-c3cnc4[nH]cc(-c5ccc6[nH]ccc6c5)c4c3)cc2)CC1 (0.833333 µM) | 61% (inactive)
35 | CNC(=O)c1ccc(N2C(=S)N(c3cnc(C#N)c(C(F)(F)F)c3)C(=O)C23CCC3)cc1F [apalutamide] (10 µM) | 109% (inactive)
36 | CSc1ccccc1OCC(O)CNC(C)C (centres undefined) [tiprenolol] (10 µM) | 110% (inactive)
37 | COc1ccc(/C=C/C(=O)O)cc1 [trans-4-methoxycinnamic-acid] (10 µM) | 106% (inactive)
38 | CC(=O)Oc1ccccc1C(=O)Oc1cccc(CO[N+](=O)[O-])c1 (10 µM) | 101% (inactive)
39 | O=[N+]([O-])c1cccc2cn[nH]c12 [7-nitroindazole] (10 µM) | 100% (inactive)
